Results as given in ChEMBL document CHEMBL1961873, “Compounds: GSK PKIS; Assays: Nanosyn kinase panel” (2012).

What was measured:
[1] = biological target: Ribosomal protein S6 kinase alpha-6 (Homo sapiens) (UniProt Q9UK32); conditions: at 1 µM;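 also: each value is a mean inhibition of RSK4 from a GSK PKIS panel screen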
[2] = biological target: T1, Serine/threonine-protein kinase Sgk1 (Homo sapiens) (UniProt O00141); conditions: at 0.1 µM
T1 sequence (whole entry): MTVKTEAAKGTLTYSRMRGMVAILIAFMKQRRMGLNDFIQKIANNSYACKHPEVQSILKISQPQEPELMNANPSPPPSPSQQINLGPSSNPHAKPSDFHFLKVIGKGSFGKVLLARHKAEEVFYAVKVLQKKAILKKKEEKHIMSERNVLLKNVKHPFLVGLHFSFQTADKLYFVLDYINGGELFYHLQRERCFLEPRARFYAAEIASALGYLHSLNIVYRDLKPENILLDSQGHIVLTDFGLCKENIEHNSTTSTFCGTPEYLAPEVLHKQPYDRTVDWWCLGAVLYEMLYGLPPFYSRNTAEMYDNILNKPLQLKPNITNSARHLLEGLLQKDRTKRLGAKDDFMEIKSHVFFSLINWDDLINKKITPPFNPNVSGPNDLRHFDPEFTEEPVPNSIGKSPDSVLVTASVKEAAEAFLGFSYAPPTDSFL

[3] = biological target: T1, Serine/threonine-protein kinase Sgk1 (Homo sapiens); conditions: at 1 µM
[4] = biological target: T2, Serine/threonine-protein kinase Sgk2 (Homo sapiens) (UniProt Q9HBY8); conditions: at 0.1 µM
T2 sequence (whole entry): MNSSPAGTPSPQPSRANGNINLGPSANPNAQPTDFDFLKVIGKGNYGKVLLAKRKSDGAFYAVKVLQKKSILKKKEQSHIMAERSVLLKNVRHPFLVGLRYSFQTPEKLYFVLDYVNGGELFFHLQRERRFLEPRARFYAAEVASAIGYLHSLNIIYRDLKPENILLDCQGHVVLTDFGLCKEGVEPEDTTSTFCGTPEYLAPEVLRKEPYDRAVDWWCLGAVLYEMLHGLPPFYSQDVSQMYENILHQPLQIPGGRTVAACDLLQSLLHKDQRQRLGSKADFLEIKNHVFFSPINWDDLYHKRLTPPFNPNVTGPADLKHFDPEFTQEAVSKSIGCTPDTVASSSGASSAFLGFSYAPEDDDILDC

[5] = biological target: T2, Serine/threonine-protein kinase Sgk2 (Homo sapiens); conditions: at 1 µM
[6] = biological target: T3, Serine/threonine-protein kinase Sgk3 (Homo sapiens) (UniProt Q96BR1); conditions: at 0.1 µM
T3 sequence (whole entry): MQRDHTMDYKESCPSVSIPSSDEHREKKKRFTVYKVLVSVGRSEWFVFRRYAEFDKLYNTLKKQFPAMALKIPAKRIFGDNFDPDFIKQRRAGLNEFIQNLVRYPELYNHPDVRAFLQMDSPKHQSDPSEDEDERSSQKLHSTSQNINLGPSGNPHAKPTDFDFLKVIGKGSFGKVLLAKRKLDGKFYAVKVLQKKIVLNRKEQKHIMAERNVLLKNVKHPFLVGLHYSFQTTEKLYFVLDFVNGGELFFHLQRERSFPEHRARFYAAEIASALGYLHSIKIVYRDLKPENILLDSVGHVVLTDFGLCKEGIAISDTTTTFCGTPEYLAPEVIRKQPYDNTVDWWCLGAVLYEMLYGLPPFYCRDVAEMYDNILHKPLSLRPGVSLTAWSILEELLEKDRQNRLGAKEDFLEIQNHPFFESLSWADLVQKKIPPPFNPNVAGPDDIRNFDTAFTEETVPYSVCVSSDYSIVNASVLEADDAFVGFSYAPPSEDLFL

[7] = biological target: T3, Serine/threonine-protein kinase Sgk3 (Homo sapiens); conditions: at 1 µM
[8] = biological target: 5'-AMP-activated protein kinase catalytic subunit alpha-1 (Homo sapiens) (UniProt Q13131); conditions: at 0.1 µM
5'-AMP-activated protein kinase catalytic subunit alpha-1 (Homo sapiens), sequence (Q13131 whole entry, looked up): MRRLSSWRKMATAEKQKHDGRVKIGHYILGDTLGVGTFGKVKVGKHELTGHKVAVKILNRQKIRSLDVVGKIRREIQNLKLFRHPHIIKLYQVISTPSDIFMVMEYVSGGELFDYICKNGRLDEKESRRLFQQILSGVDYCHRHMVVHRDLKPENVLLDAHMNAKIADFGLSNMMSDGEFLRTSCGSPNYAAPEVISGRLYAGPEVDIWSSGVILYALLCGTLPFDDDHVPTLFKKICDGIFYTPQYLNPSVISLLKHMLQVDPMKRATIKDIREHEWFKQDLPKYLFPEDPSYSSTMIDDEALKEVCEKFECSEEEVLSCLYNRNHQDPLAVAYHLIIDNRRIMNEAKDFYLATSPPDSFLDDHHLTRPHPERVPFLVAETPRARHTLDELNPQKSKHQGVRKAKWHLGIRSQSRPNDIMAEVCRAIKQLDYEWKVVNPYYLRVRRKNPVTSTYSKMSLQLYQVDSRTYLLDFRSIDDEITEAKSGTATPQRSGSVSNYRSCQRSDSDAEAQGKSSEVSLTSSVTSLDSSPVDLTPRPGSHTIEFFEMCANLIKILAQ

[9] = biological target: 5'-AMP-activated protein kinase catalytic subunit alpha-1 (Homo sapiens) (UniProt Q13131); conditions: at 1 µM
[10] = biological target: 5'-AMP-activated protein kinase catalytic subunit alpha-2 (Homo sapiens) (UniProt P54646); conditions: at 0.1 µM
5'-AMP-activated protein kinase catalytic subunit alpha-2 (Homo sapiens), sequence (P54646 whole entry, looked up): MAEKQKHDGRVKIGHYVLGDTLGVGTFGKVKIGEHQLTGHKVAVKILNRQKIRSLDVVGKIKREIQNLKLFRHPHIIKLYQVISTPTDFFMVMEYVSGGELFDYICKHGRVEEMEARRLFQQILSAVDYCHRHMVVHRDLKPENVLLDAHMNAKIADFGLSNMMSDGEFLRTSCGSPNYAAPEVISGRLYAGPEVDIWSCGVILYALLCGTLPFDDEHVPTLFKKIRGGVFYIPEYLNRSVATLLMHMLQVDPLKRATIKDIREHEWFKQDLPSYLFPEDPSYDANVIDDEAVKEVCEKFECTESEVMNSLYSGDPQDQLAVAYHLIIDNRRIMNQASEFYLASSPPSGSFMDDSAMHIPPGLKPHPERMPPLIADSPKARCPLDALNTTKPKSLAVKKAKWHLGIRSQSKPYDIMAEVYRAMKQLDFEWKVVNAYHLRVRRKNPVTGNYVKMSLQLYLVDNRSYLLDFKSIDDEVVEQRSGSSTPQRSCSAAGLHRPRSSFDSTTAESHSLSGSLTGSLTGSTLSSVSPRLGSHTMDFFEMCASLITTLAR

[11] = biological target: 5'-AMP-activated protein kinase catalytic subunit alpha-2 (Homo sapiens) (UniProt P54646); conditions: at 1 µM
[12] = biological target: T4, NUAK family SNF1-like kinase 1 (Homo sapiens) (UniProt O60285); conditions: at 0.1 µM
T4 sequence (whole entry): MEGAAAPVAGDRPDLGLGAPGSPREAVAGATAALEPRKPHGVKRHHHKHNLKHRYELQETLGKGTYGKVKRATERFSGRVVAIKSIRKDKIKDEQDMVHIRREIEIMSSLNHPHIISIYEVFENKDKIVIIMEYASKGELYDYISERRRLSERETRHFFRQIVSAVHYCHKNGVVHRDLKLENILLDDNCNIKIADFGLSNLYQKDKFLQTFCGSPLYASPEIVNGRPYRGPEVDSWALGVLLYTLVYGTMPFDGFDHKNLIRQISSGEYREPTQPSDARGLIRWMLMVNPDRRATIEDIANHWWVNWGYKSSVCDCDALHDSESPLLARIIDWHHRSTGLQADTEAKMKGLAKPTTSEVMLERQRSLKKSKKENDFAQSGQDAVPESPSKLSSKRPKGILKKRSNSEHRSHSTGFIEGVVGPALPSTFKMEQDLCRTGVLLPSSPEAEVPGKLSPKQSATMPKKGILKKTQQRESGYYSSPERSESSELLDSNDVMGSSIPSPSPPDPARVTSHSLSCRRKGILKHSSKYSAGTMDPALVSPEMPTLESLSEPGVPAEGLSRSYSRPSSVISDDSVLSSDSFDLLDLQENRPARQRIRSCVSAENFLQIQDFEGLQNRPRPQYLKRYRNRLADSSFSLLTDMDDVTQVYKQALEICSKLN

[13] = biological target: T4, NUAK family SNF1-like kinase 1 (Homo sapiens); conditions: at 1 µM
[14] = biological target: T5, Serine/threonine-protein kinase BRSK1 (Homo sapiens) (UniProt Q8TDC3); conditions: at 0.1 µM
T5 sequence (whole entry): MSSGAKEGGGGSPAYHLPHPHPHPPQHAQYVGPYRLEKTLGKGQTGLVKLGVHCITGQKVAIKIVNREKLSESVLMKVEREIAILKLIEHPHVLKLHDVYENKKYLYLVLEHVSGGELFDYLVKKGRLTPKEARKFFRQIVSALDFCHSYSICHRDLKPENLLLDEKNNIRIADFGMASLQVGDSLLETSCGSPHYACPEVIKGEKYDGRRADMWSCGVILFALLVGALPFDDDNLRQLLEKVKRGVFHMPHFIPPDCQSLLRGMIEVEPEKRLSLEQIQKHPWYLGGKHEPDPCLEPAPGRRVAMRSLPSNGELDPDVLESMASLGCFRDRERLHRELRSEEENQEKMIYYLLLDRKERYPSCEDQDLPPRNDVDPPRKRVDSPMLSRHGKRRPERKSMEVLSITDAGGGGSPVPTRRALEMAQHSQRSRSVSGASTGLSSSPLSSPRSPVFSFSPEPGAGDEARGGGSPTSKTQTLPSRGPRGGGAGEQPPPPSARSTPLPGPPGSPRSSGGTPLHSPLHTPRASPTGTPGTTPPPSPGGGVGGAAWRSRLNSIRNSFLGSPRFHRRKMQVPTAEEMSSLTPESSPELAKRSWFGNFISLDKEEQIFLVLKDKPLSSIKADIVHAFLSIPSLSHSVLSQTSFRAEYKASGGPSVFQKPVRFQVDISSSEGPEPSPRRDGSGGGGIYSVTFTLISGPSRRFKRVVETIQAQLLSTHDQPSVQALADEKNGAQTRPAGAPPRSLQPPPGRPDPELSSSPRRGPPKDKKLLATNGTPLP

[15] = biological target: T5, Serine/threonine-protein kinase BRSK1 (Homo sapiens); conditions: at 1 µM
[16] = biological target: T6, Serine/threonine-protein kinase BRSK2 (Homo sapiens) (UniProt Q8IWQ3); conditions: at 0.1 µM
T6 sequence (whole entry): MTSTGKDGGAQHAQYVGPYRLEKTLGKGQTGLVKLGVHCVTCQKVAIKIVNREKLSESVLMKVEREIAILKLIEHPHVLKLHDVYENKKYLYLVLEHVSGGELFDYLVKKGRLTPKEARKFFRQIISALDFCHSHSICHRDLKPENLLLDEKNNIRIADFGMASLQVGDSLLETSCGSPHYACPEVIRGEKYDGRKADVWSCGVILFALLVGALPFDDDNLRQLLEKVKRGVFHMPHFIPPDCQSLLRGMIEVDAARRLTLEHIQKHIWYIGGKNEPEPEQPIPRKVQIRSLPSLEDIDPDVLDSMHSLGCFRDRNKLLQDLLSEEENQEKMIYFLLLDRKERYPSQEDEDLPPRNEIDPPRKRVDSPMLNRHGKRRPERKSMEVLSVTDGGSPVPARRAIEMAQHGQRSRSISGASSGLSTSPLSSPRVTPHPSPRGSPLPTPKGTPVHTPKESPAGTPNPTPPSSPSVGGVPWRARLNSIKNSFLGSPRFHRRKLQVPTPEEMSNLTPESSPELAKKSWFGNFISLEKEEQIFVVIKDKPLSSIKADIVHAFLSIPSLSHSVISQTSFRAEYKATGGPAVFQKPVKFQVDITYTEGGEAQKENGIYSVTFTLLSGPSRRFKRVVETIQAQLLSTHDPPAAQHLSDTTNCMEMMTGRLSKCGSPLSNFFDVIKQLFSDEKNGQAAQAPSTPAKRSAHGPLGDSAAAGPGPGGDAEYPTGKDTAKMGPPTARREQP

[17] = biological target: T6, Serine/threonine-protein kinase BRSK2 (Homo sapiens); conditions: at 1 µM
[18] = biological target: Calcium/calmodulin-dependent protein kinase type 1D (Homo sapiens) (UniProt Q8IU85); conditions: at 0.1 µM
Calcium/calmodulin-dependent protein kinase type 1D (Homo sapiens), sequence (Q8IU85 whole entry, looked up): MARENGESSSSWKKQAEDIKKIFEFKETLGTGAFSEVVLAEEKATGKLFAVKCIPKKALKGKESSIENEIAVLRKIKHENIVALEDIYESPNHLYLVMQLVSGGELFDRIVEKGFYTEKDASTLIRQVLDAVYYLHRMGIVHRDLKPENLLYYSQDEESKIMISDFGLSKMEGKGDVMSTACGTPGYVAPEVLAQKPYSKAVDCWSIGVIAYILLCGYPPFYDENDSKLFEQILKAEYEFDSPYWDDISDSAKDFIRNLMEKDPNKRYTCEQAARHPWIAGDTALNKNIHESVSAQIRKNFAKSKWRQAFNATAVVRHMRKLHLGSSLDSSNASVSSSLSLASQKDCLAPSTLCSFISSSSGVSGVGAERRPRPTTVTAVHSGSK

[19] = biological target: Calcium/calmodulin-dependent protein kinase type 1D (Homo sapiens) (UniProt Q8IU85); conditions: at 1 µM
[20] = biological target: Calcium/calmodulin-dependent protein kinase type II subunit alpha (Homo sapiens) (UniProt Q9UQM7); conditions: at 0.1 µM;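 also: reported values are averages (mean inhibition of CAMK2A)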
Calcium/calmodulin-dependent protein kinase type II subunit alpha (Homo sapiens), sequence (Q9UQM7 whole entry): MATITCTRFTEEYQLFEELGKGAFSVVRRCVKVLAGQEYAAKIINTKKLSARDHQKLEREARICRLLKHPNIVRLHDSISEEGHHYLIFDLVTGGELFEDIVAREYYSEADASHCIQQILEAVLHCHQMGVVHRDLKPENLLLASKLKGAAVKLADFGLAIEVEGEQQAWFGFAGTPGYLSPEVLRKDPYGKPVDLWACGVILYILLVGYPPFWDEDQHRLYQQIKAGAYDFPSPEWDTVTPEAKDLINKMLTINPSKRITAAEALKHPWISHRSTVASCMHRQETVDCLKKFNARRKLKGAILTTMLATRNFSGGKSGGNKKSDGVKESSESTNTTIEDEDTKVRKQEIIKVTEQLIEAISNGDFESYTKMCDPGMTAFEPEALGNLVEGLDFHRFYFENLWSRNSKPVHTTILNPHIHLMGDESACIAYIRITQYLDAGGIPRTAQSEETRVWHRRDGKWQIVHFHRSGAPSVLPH

Ribosomal protein S6 kinase alpha-6 (Homo sapiens), sequence (Q9UK32 whole entry): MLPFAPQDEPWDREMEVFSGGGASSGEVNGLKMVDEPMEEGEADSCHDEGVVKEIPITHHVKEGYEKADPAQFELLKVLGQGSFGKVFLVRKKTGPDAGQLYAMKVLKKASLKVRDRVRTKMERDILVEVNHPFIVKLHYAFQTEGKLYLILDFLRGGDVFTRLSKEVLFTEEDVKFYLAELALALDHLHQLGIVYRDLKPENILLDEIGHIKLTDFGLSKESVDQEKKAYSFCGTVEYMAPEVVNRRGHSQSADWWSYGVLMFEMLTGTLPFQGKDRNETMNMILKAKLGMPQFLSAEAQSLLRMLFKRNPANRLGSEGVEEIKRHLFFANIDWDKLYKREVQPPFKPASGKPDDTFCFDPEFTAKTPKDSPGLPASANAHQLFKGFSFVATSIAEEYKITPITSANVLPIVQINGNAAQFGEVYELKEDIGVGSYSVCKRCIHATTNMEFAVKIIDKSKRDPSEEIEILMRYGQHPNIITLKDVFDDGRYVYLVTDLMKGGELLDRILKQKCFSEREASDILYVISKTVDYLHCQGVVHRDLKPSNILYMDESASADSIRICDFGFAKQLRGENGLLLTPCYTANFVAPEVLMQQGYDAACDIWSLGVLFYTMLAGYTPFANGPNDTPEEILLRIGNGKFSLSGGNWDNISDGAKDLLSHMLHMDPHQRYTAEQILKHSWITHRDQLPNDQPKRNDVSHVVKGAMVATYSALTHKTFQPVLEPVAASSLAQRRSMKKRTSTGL

Row | Structure (SMILES) | inhibition [1] [%] | inhibition [2] [%] | inhibition [3] [%] | inhibition [4] [%] | inhibition [5] [%] | inhibition [6] [%] | inhibition [7] [%] | inhibition [8] [%] | inhibition [9] [%] | inhibition [10] [%] | inhibition [11] [%] | inhibition [12] [%] | inhibition [13] [%] | inhibition [14] [%] | inhibition [15] [%] | inhibition [16] [%] | inhibition [17] [%] | inhibition [18] [%] | inhibition [19] [%] | inhibition [20] [%]
1 | O=C1NC(=O)C(c2cccc(Cl)c2)=C1Nc1ccc(Cl)c(C(=O)O)c1 | 3.09 | 3.35 | 8.21 | 0.84 | 3.07 | 2.77 | 4.64 | 3.69 | 3.89 | -0.69 | -4.09 | -9.56 | 3.08 | -0.75 | 0.27 | 1.73 | 2.47 | -1.22 | -0.07 | 3.4
2 | O=C(Nc1ccc(Oc2ccc3[nH]c(NC(=O)c4ccccc4)nc3c2)cc1)Nc1cc(C(F)(F)F)ccc1F | 2.72 | 1.68 | 3.96 | 2.66 | 4.13 | 1.78 | 2.24 | 2.87 | 2.98 | 0.79 | 4.55 | 1.15 | 3.05 | 0.18 | 0.16 | 1.2 | 2.83 | -0.03 | 1.95 | 2.8
3 | COc1cc(C)c(N(C)C(=O)CN(C)C)cc1Nc1nc(Nc2cccc(F)c2C(N)=O)c2cc[nH]c2n1 | 4.74 | 1.3 | 0.1 | -3 | 3.7 | 0.02 | 0.78 | 1.44 | 0.94 | -0.28 | 3.07 | 0.7 | 4.1 | 0.88 | -0.02 | 0.05 | 0.83 | 1.27 | 2.67 | 3.48
4 | O=C(Nc1n[nH]c2cc(-c3ccccc3)ccc12)C1CC1 | 3.11 | 2.86 | 5.38 | 1.79 | 1.73 | 4.57 | 3.95 | 3.49 | 4.22 | 4.21 | 7.53 | 4.99 | 2.6 | 4.46 | 21 | 3.64 | 19.7 | 0.34 | -0.38 | 3.14
5 | c1ccc(Oc2ccc(Nc3ncc(-c4ccccc4)o3)cc2)cc1 | 0.25 | 2.19 | 2.9 | 6.17 | 2.79 | 3.61 | 3.17 | 0.33 | 3.46 | 1.31 | 2.49 | -0.75 | 5.38 | -0.66 | 0.76 | 0 | 1.39 | 0.01 | 0.14 | -0.24
6 | CCS(=O)(=O)c1ccc(OC)c(Nc2ncc(-c3ccccc3Cl)o2)c1 | 3.92 | -0.42 | 2.5 | -1.58 | -2.15 | -0.26 | -1.36 | 1.54 | 0.82 | -1.8 | 2.95 | 2.27 | 1.46 | -1 | -0.58 | 0.64 | -1.12 | 0.68 | 1.43 | 2.2
7 | O=C1Nc2ccccc2/C1=C/Nc1ccc(-n2cncn2)cc1 | 11.4 | 5.81 | 29.2 | 3.56 | 10.9 | 4.57 | 8.06 | 5.93 | 19.3 | 3.9 | 15.5 | 8.76 | 38.7 | 2.17 | 17.2 | 4.08 | 26.3 | 0.18 | 0.98 | 3.66
8 | N#Cc1ccc(Oc2nccc(-c3c(-c4ccc(F)cc4)ncn3C3CCNCC3)n2)cc1 | 0.97 | 2.45 | 2.02 | 7.44 | 3.86 | 2.02 | 3.62 | 2.27 | 3.89 | 3.09 | 3.23 | -1.37 | 0.67 | -2.05 | 0.23 | 0.71 | 2.75 | 0.44 | 0.96 | 2.95
9 | CN(c1ccc(NC(=O)Nc2c(Cl)cccc2Cl)cc1)c1ccnc(Nc2cccc(CS(C)(=O)=O)c2)n1 | 1.06 | 1.73 | 7.64 | 5.92 | 22.8 | 3.73 | 4.02 | 2.22 | 3.05 | -0.21 | 3.21 | 9.51 | 30.2 | 0.84 | 9.78 | 2.74 | 8.66 | 1.34 | -0.13 | 2.56
10 | C[C@@H](Oc1cc(-n2cnc3ccc(OC4CCN(C)CC4)cc32)sc1C(N)=O)c1ccccc1Cl | 40.4 | 1.16 | 1.49 | 2.92 | 1.45 | 3.29 | 2.26 | 5.35 | 21.6 | 5.98 | 9.02 | 22 | 66.8 | 27.6 | 58 | 37.9 | 70.8 | -0.95 | 3.84 | 2.57
11 | CCc1nccc2c1nc(-c1nonc1N)n2CC | 0.92 | 0.21 | 3.23 | 0.23 | 9.51 | 2.62 | 7.73 | 1 | -1.23 | -1.43 | 2 | 2.71 | 4.47 | 0.98 | 4.27 | 2.16 | 4.53 | 1.07 | 1.8 | 0.2
